What is called inhibition is the drop in the measured response relative to a control, in per cent.

Sequence of Solute carrier family 2, facilitated glucose transporter member 1 (Homo sapiens) (P11166 whole entry): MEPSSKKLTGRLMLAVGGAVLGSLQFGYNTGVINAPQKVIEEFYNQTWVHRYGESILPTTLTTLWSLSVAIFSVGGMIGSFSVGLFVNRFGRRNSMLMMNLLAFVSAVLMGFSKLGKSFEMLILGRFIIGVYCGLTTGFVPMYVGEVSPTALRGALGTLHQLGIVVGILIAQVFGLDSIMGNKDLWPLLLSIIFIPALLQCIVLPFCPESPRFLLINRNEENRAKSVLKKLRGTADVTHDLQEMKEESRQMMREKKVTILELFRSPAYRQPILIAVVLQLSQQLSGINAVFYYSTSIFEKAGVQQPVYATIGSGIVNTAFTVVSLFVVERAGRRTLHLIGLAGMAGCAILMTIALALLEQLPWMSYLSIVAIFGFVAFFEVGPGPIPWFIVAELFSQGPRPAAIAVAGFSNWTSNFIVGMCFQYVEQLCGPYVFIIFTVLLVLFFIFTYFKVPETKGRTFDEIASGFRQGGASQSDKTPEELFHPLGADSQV

The test has as its target Solute carrier family 2, facilitated glucose transporter member 1 (Homo sapiens) (UniProt P11166). Briefly: ST_JUDE_LEISH: Cytotoxicity at 2uM final concentration against transgenic Leishmania Mexicana promastigotes LmGLUT1 that are glucose transport deficient and complemented with the human glucose transporter GLUT1. Activity is measured by DNA content using SYBR green in vitro. The test is classed as functional.
As to `COc1ccc2c(c1)c(C1CCN(CCCCNC(=O)c3ccc(-c4ccc(C(F)(F)F)cc4)cc3)CC1)cn2C(C)C`, the inhibition was -0.71%.

`O=C(NCC(CCN1CCC(c2c[nH]c3ccccc23)CC1)c1ccccc1)Nc1ccc(Cl)c(Cl)c1` (centres undefined): the inhibition was found to be 5.74%.

Consider `c1cc(CNCCc2ccncc2)cc(-c2ccc(-c3nc4ccccc4[nH]3)s2)c1`, for which the inhibition came out at 0.32%.

With `O=C(Nc1ccc(N2CCCCC2)c(Cl)c1)c1ccco1`, the inhibition was found to be 0.11%. `O=C(CCCc1ccccc1)Nc1cccc(N2CCC(N3CCN(c4ccccc4O)CC3)CC2)c1`: the inhibition turned out to be 11.8%. Under `Cc1cn(CC(=O)Nc2cccc(-c3cccc(-c4nc5cccc(C)c5[nH]4)c3)c2)c(=O)[nH]c1=O` stands 4.43%. For `Cc1cc(I)ccc1Nc1nc2nonc2nc1Nc1ccc(I)cc1C`, the inhibition came to 9.92%. Turning to `COc1ccc(CNCc2ccc(F)cc2)cc1-c1ccc(OC)c(S(=O)(=O)NCCN2CCCC2)c1`, the inhibition was 5.21%. With `COc1cc(C=NNc2cc(C)nc3c(OC)cccc23)cc(OC)c1OC`, the inhibition stood at 7.21%. As to `CCN(CC)S(=O)(=O)c1ccc(C(=O)Oc2ccccc2N(Cc2ccc(OC)cc2)C2=NS(=O)(=O)c3ccccc32)cc1`, the inhibition was 3.69%. Under `CSc1nnc2n(Cc3ccccc3)c(=O)c3c(n12)-c1ccccc1CC31CCCCC1` stands 2.53%; under `COc1cc2nc(NCCc3ccccc3)nc(NCc3cc(C)no3)c2cc1OC`, 4.85%. The result for `CC(C)(C)OC(=O)Cn1cnc2cc(NC(=O)c3cc([N+](=O)[O-])cc([N+](=O)[O-])c3)ccc21` reads 3.13%. For `CC(=O)N1CCC(C(=O)Nc2ccc(-c3cccc(-c4nc5cc(C(F)(F)F)ccc5[nH]4)c3)cc2)CC1`, the inhibition stood at 0.57%.
